Test results from PubChem BioAssay (EPA / NIEHS).
Active and inactive are the calls of the source. The calls were made as follows: active = hit-call score of the fitted dose curve at least 0.9, where 1 is the maximum; inactive = score below 0.9.

Legend:
[1] = read-out: Collagen I, COL1A1 (gene 1277); assay: BSK_MyoF_CollagenI: BioMAP Diversity Plus: MyoF Assay for Collagen I Biomarker Activity (AID 2284238); details: primary human lung fibroblasts
In short: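 Lung fibroblasts (human primary) dosed, 24 h; Collagen I by ELISA; positive-direction fit vs DMSO control. Parallel SRB total-protein staining (0.1% SRB, 10% TCA fixation, 560 nm) flags overt cytotoxicity.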

[2] = read-out: Actin alpha 1 (ACTA1), ACTA1 (gene 58); assay: BSK_MyoF_ACTA1: BioMAP Diversity Plus: MyoF Assay for Actin alpha 1 (ACTA1) Biomarker Activity (AID 2284244); details: primary human lung fibroblasts
In short: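 Measured by ELISA: alpha-smooth muscle actin in human primary lung fibroblasts 24 h after dosing, with DMSO as baseline and upward signal change as the fitted direction.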

[3] = read-out: Interleukin 2 (IL2), IL2 (gene 3558); assay: BSK_BT_xIL2: BioMAP Diversity Plus: BT Assay for Interleukin 2 (IL2) Biomarker Activity (AID 2284245); details: primary human B cells with PBMC
In short: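 Secreted interleukin-2 from human B cell/PBMC co-cultures, measured 24 h post-dosing by Luminex multiplex immunoassay. Upward-direction curve fitting against DMSO baseline.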

[4] = read-out: Basic fibroblast growth factor (bFGF), FGF2 (gene 2247); assay: BSK_MyoF_bFGF: BioMAP Diversity Plus: MyoF Assay for Basic fibroblast growth factor (bFGF) Biomarker Activity (AID 2284246); details: primary human lung fibroblasts
In short: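 In this multiplexed cell system, lung fibroblasts (human primary) receive test chemical for 24 h before ELISA detection of bFGF; DMSO defines baseline and the analysis direction is positive.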

[5] = read-out: Collagen IV, COL4A1 (gene 1282); assay: BSK_MyoF_CollagenIV: BioMAP Diversity Plus: MyoF Assay for Collagen IV Biomarker Activity (AID 2284247); details: primary human lung fibroblasts
In short: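 Activity is scored as a signal increase over DMSO in an ELISA for Collagen IV, measured on human lung fibroblasts at 24 h after chemical treatment. Cytotoxicity is checked in parallel cultures by sulforhodamine B total-protein staining.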

[6] = read-out: Plasminogen activator inhibitor-1 (PAI1), SERPINE1 (gene 5054); assay: BSK_MyoF_PAI1: BioMAP Diversity Plus: MyoF Assay for Plasminogen activator inhibitor-1 (PAI1) Biomarker Activity (AID 2284256); details: primary human lung fibroblasts
In short: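 Primary human lung fibroblasts are dosed and incubated 24 h. PAI-1 is then measured by ELISA, while parallel cultures undergo SRB staining for overt cytotoxicity. Increases over DMSO define activity.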

[7] = read-out: Interleukin-8 (IL8), CXCL8 (gene 3576); assay: BSK_MyoF_IL8: BioMAP Diversity Plus: MyoF Assay for Interleukin-8 (IL8) Biomarker Activity (AID 2284261); details: primary human lung fibroblasts
In short: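 IL-8 levels were measured by ELISA in human lung fibroblasts harvested 24 h after compound addition. Responses were analysed as gain of signal over the DMSO baseline.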

Decorin, DCN (gene 1634) = assay: BSK_MyoF_Decorin: BioMAP Diversity Plus: MyoF Assay for Decorin Biomarker Activity (AID 2284265); details: primary human lung fibroblasts
In short: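 Compound is added to lung fibroblast cultures; cells incubate 24 h; decorin is then measured by ELISA; the response is analysed upward against DMSO controls.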

[8] = BSK_MyoF_SRB: Viability Assessment in the BioMAP Diversity Plus: MyoF Assay (AID 2284267); details: primary human lung fibroblasts;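 also: total protein by SRB absorbance in parallel cultures as cytotoxicity measure; cells assessed 24 h after compound addition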
In short: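 Cytotoxicity in primary human lung fibroblasts is gauged by SRB total-protein staining 24 h after dosing, with DMSO as the negative control.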

[9] = read-out: TIMP metallopeptidase inhibitor 1 (TIMP1), TIMP1 (gene 7076); assay: BSK_MyoF_TIMP1: BioMAP Diversity Plus: MyoF Assay for TIMP metallopeptidase inhibitor 1 (TIMP1) Biomarker Activity (AID 2284269); details: primary human lung fibroblasts
In short: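 Fibroblasts from human lung are dosed with chemical, cultured 24 h, and assayed for TIMP-1 by ELISA. Increases over the DMSO baseline are scored, with SRB total-protein staining run in parallel for cytotoxicity.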

Measured: AC50

COc1ccc(CCN2CCC(Nc3nc4ccccc4n3Cc3ccc(F)cc3)CC2)cc1
active: [1] 8.62 µM | [2] 8.05 µM | [3] 6.51 µM | [4] 7.78 µM | [7] 7.38 µM | [8] 7.48 µM
inactive: [5] | [6] | Decorin, DCN (gene 1634) | [9]

CN(C)C(=O)Nc1ccc(Oc2ccc(Cl)cc2)cc1
inactive: [1] | [2] | [4] | [5] | [7] | Decorin, DCN (gene 1634) | [8] | [9]
active: [3] 20 µM | [6] 0.016 µM

COc1ccc(OC)c(N=Nc2c(O)ccc3ccccc23)c1
inactive: [1] | [3] | [5] | [6] | Decorin, DCN (gene 1634)
active: [2] 10.5 µM | [4] 20 µM | [7] 0.0788 µM | [8] 6.83 µM | [9] 3.12 µM

CSCCC=O
inactive: [1] | [2] | [3] | [4] | [5] | [6] | [7] | Decorin, DCN (gene 1634) | [8] | [9]

CC(=O)c1c(C)c([N+](=O)[O-])c(C(C)(C)C)c([N+](=O)[O-])c1C
inactive: [1] | [2] | [3] | [4] | [5] | [6] | [7] | Decorin, DCN (gene 1634) | [8] | [9]
